Test results: ChEMBL document CHEMBL1157539, “Thousands of chemical starting points for antimalarial lead identification” (Nature, 2010)

Legend:
Format in all cases: functional
Plasmodium falciparum [1] = test: GSK_TCMDC: Inhibition of Plasmodium falciparum 3D7 in whole red blood cells, using parasite LDH activity as an index of growth. Test compounds present at 2uM
Plasmodium falciparum [2] = test: GSK_TCMDC: Inhibition of Plasmodium falciparum Dd2 in whole red blood cells, using parasite LDH activity as an index of growth. Test compounds present at 2uM
HepG2 = test: GSK_TCMDC: Percent inhibition of human HepG2 cell line. Test compounds present at 10uM.

Compound | Inhibition (Plasmodium falciparum [1]) [%] | Inhibition (Plasmodium falciparum [2]) [%] | Inhibition (HepG2) [%]
Cc1[nH]c(C)c(-c2ccc(-c3ccccc3Cl)nc2)c(=O)c1Br | 97 | 96 | 0
COc1ccc2nccc([C@H](O)CN3CCC(NCc4ccc5c(c4C)OCCO5)CC3)c2n1.Cl | 94 | 6 | 26
CCSc1ccc(C)cc1CON1C(N)=NC(N)=NC1(C)C.Cl | 94 | 96 | 66
CC1CN(S(=O)(=O)c2ccc(NC(=O)c3cc(-c4ccccc4O)n[nH]3)cc2)CC(C)O1 (stereo not drawn) | 97 | 93 | 21
O=C(Nc1cccc(CN2CCCN(Cc3ncc[nH]3)CC2)c1)c1ccc(-c2ccccc2)cc1.O=C(O)C(F)(F)F | 100 | 56 | 23
COc1ccc2[nH]c(C)cc(=NN=Cc3ccc(Cl)cc3)c2c1 | 100 | 100 | 2
CCc1cccc(-n2c(=O)c3cccnc3n2CC(=O)NCc2ccccc2Cl)c1 | 98 | 19 | 25
COc1ccc(CCNCC(O)COc2nccc3c(S(=O)(=O)N4CCCNCC4)cccc23)cc1OC.Cl (stereo not drawn) | 96 | 0 | 59
CCNc1cc(C(=O)N[C@@H](Cc2ccccc2)[C@H](O)CNCc2cccc(OC)c2)c(OC)c(N2CCCCS2(=O)=O)c1 | 97 | 96 | 11
CS(=O)(=O)NCCCNCc1ccc(-c2ccc(-c3nc4cc(C(F)(F)F)ccc4[nH]3)cc2)cc1.O=C(O)C(F)(F)F | 100 | 83 | 25
O=C(NCCc1ccc(Cl)c(Cl)c1)c1ccc(CNC(=O)c2ccc(O)c(-c3ccc(Cl)c(Cl)c3)c2)cc1 | 97 | 3 | 0
CCCCCCCCNCC(O)c1cc(-c2ccc(Cl)cc2)nc2cc(C)ccc12 (stereo not drawn) | 99 | 99 | 0
O=C(Nc1ccc(Cl)cc1)c1cccc(S(=O)(=O)NC2CCN(CC3CCCCC3)C2)c1.O=C(O)C(F)(F)F (stereo not drawn) | 90 | 41 | 80
Cl.N#Cc1ccc2c(c1)CCN(CCC1CCC(NC(=O)c3cccc(-c4ccc(F)cc4)c3)CC1)CC2 (stereo not drawn) | 92 | 10 | 32
COc1ccc(Cl)cc1N1CCN(CCCNC(=O)c2ccc(-c3nc4cc(Cl)c(F)cc4[nH]3)s2)CC1 | 100 | 98 | 12
COc1ccc(Cl)cc1NC(=O)C(C)Nc1ccc(-c2ccccc2)cc1 (stereo not drawn) | 91 | 89 | 0
Cc1ccc(C)c(S(=O)(=O)Nc2ccc(Br)cc2C(=O)Nc2cccc(C(F)(F)F)c2)c1 | 81 | 98 | 56
COc1ccc2ncc(Cl)c(NCC3(O)CCC(NCc4ccc5c(n4)NC(=O)CS5)CC3)c2n1.Cl (stereo not drawn) | 96 | 31 | 39
CC(C)N1CCC(N(Cc2ccc(-c3ccc(C(F)(F)F)cc3)cc2)C(=O)Cn2c(SCc3cccc(F)c3F)nc(=O)c3ccccc32)CC1.O=C(O)C(O)C(O)C(=O)O | 91 | 75 | 74
CC(Nc1nc(Nc2ccc(F)cc2)nc(SCC(N)=O)n1)c1ccccc1 (stereo not drawn) | 90 | 87 | 14
SC(=Nc1ccc(Cl)c(Cl)c1)NN=Cc1ccccn1 | 98 | 85 | 40

Compound | Inhibition (Plasmodium falciparum [1]) [%] | Inhibition (Plasmodium falciparum [2]) [%] | Inhibition (HepG2) [%]
O=S(=O)(Nc1ccc(CCN2CCC(N3CCCCC3)CC2)cc1)c1ccc(Cl)cc1 | 100 | 18 | 23
O=C(NCCN1CCCCC1)c1ccc(CNC(=O)c2ccc(O)c(-c3cccc(C(F)(F)F)c3)c2)cc1 | 94 | 47 | 3
CC(=O)c1ccc(N2CCN(CCC3(c4ccc(Cl)c(Cl)c4)COCN(C(=O)c4ccccc4)C3)CC2)cc1 (stereo not drawn) | 88 | 95 | 12
N#Cc1cccc(C(=O)NC2CCN(CCCCCNC(=O)/C=C/c3ccc(Cl)c(Cl)c3)CC2)c1 | 100 | 0 | 11
O=C(Nc1ccsc1)Nc1cccc(-c2cccc(-c3nc4cc(C(F)(F)F)ccc4[nH]3)c2)c1 | 100 | 100 | 76
CCC(=O)OC(CCN(CC)CC)(c1ccccc1)c1ccccc1 | 98 | 6 | 30
CC1CN(c2cccc3c2nc(-c2cncc(C#N)c2)n3CCNCc2ccccc2)CC(C)O1.O=C(O)C(F)(F)F (stereo not drawn) | 83 | 9 | 0
CCc1ccc(CN2CCC(CNC(=O)c3cc(-c4cccc(Cl)c4)cs3)C2)cc1.O=C(O)C(F)(F)F (stereo not drawn) | 88 | 19 | 27
Cc1nc(C)c(-c2ccc(Oc3ccc(OC(F)(F)F)cc3)cc2)c(O)c1I | 95 | 96 | 3
COc1ccc(-n2ccnc2SCC(=O)Nc2cc(C)ccc2C)c(OC)c1 | 94 | 93 | 2
CC(=O)Nc1nc(C(=O)Nc2cccc(-c3ccc4c(cnn4CC4CC4)c3)c2)cs1 | 95 | 67 | 16
CC(C)NCc1ccc(-c2cccc(NC(=O)c3ccc(Cl)cc3)c2)cc1.O=C(O)C(F)(F)F | 100 | 82 | 20
c1cn(CCCNc2ncc(-c3ccsc3)c(-c3nccs3)n2)cn1 | 94 | 51 | 0
CN1CC(c2ccccc2)c2cc(O)c(CN3CCCCC3)cc2CC1Cc1ccccc1.Cl (stereo not drawn) | 99 | 99 | 0
O=C(Nc1ccccc1)Nc1cccc(-c2nn3c(OCC4CCCCN4)cccc3c2-c2ccncc2)c1 (stereo not drawn) | 97 | 82 | 9
CC(=O)Nc1ccc(C(=O)Nc2cccc(-c3ccc(-c4nc5cc(F)ccc5[nH]4)cc3)c2)cn1 | 99 | 99 | 10
CC(C)Oc1ccc2c(c1)OC(c1ccccc1)(C(F)(F)F)NC2=O (stereo not drawn) | 100 | 98 | 0
O=c1nc(NCCCCCN2CCC(c3c[nH]c4ccccc34)CC2)[nH]cc1Cc1ccc(Cl)c(Cl)c1 | 94 | 8 | 21
Cc1ccc(CN(Cc2ccc(C(=O)N(C)C)cc2)Cc2ccc3c(c2)OCCO3)cc1C | 91 | 87 | 10
Cc1cc(NC(=O)NCCN2CCC(NS(=O)(=O)c3ccc(C(F)(F)F)cc3)C2)c2ccccc2n1.O=C(O)C(F)(F)F (stereo not drawn) | 96 | 39 | 15
CCN(CC)CCNc1ccnc2[nH]c3ccc(I)cc3c12 | 100 | 95 | 14

Compound | Inhibition (Plasmodium falciparum [1]) [%] | Inhibition (Plasmodium falciparum [2]) [%] | Inhibition (HepG2) [%]
Cc1cc(N[C@@H](CC(C)C)C(=O)NCCOc2ccccc2)nc(NCCOc2ccccc2)n1.O=C(O)C(F)(F)F | 89 | 6 | 0
O=C(NCCCN1CCOCC1)c1csc(Nc2ccc(Cl)c(Cl)c2)n1 | 92 | 23 | 5
Cc1ccc2c(c1)nc(N)n2C[C@H](O)c1ccccc1 | 100 | 74 | 0
COc1cc(Cc2cnc(N)nc2N)ccc1OCc1cccc(Oc2ccccc2)c1 | 84 | 21 | 18
Cc1ccc(-c2ccc3c(c2)C=C(C(=O)NC2CCN(CCNC(=O)c4cccs4)CC2)CCC3)cc1.O=C(O)C(F)(F)F | 90 | 30 | 27
Cc1cc(NCCc2ccccc2)nc(NC(=N)Nc2ccc(Cl)cc2)n1 | 100 | 100 | 7
CN(C)C(C)(C)CN(Cc1ccc(-c2ccc(C(F)(F)F)cc2)cc1)C(=O)Cn1c(CCc2cccc(F)c2F)nc(=O)c2ccccc21.O=C(O)C(O)C(O)C(=O)O | 95 | 67 | 64
COc1ccc(-c2ccc(NC(=O)c3ccc(Cl)cc3)cc2)cc1CN1CCN(C)CC1.O=C(O)C(F)(F)F | 86 | 23 | 36
CNC(=O)c1cc(F)c(F)cc1Nc1nc(Nc2cccc(CS(C)(=O)=O)c2)ncc1Cl.O=CO | 91 | 90 | 52
CC(C)C(NC(=O)c1c(F)cccc1F)C(=O)Nc1ccc(Cc2nc3ccccc3s2)cc1 (stereo not drawn) | 86 | 55 | 0
NC(=O)c1cccc(C(=O)Nc2cccc(-c3cccc(-c4nc5ccccc5[nH]4)c3)c2)c1 | 100 | 78 | 32
CCC(N)(C#Cc1ccc(-c2c(C)[nH]c(C)c(Br)c2=O)cc1)CC | 97 | 96 | 0
CCOC(=O)C1=C(C)NC(Cn2ccnc2)=C(C(=O)OCC)C1c1ccc(C(C)(C)C)cc1.Cl (stereo not drawn) | 100 | 33 | 8
NC(=O)c1ccc(NCC(=O)Nc2cccc(-c3cccc(-c4nc5ccccc5[nH]4)c3)c2)cc1 | 99 | 30 | 9
CNc1nc(N/N=C/c2cc([N+](=O)[O-])c(Cl)cc2Cl)nc(Nc2cccc(C(F)(F)F)c2)n1 | 100 | 97 | 13
CCc1c(CCNCC/C=C/CCNCCc2ccc(OC)c(OC)c2CC)ccc(OC)c1OC.Cl | 100 | 7 | 41
O=C(O)/C=C\C(=O)O.O=c1c2sc(-c3ccc(Cl)cc3)cc2ncn1Cc1ccc(OCCN2CCCC2)c2ccccc12 | 100 | 81 | 38
CC(C)c1ccc(OCC(O)CN(C)C(C)C(O)c2ccccc2)c(Br)c1.Cl (stereo not drawn) | 95 | 97 | 36
CC(C)[C@H](NC(=O)c1ccc(O)c(-c2cccc(C(F)(F)F)c2)c1)C(=O)NCCN1CCCCC1 | 99 | 29 | 3
